Source: PubChem BioAssay (NCATS)
Records with an inconclusive call do not appear. Active and inactive are the calls of the source. Calls follow the shape of the dose curve; as a rule, active = well fitted curve in the direction sought with a large enough effect; inconclusive = small, poorly fitted or top-dose-only effect, or another doubt; inactive = no such curve, though single readings can be large; an effect the other way counts as inactive or inconclusive.

Columns and labels:
[1] = qHTS of pediatric cancer cell lines to identify multiple opportunities for drug repurposing: Primary screen for SJ-GBM2 cells (AID 1347091); also: potency is read from the fitted curve at half-maximal effect;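 as to activity change, negative = cytotoxic: plate controls were DMSO neutral control for no effect and bortezomib for full effect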
Summary of the method: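 Eight- or eleven-point concentration series, 48 h treatment at 37 degrees C in growth media; readout CellTiter-Glo luminescence. Potency and efficacy were taken from the concentration-response curves.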

[2] = qHTS of pediatric cancer cell lines to identify multiple opportunities for drug repurposing: Primary screen for A673 cells (AID 1347092); also: nearly all actives have a fitted effect of over 45% in size; also: potency is read from the fitted curve at half-maximal effect; as to activity change, negative = cytotoxic: % is scaled to controls: 0 for no effect and ±100 for the full control effect
Summary of the method: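 Luminescence from CellTiter-Glo, taken after 15 min at room temperature, served as the proxy for metabolically active cells following 48 h treatment. Both potency and efficacy were taken from curves fitted to the titration data.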

[3] = qHTS of pediatric cancer cell lines to identify multiple opportunities for drug repurposing: Primary screen for SK-N-MC cells (AID 1347093); also: potency is read from the fitted curve at half-maximal effect;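 as to activity change, negative = cytotoxic: series mostly up to about 46 µM; plate controls were DMSO neutral control for no effect and bortezomib for full effect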
Summary of the method: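 Metabolically active cells were quantified by ATP-dependent luminescence (CellTiter-Glo, 15 min at room temperature) following 48 h treatment. Cells had been plated at 500-1,000 per well and settled for 5 h beforehand.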

[4] = qHTS of pediatric cancer cell lines to identify multiple opportunities for drug repurposing: Primary screen for BT-37 cells (AID 1347094); also: potency is read from the fitted curve at half-maximal effect;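 as to activity change, negative = cytotoxic: series mostly up to about 57 µM; plate controls were DMSO for no effect and bortezomib for full effect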
Summary of the method: (§1)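 ATP-based luminescence (CellTiter-Glo) quantifies viability after a 48-hour exposure. Compounds are dosed across 8 or 11 final concentrations; DMSO and 2.3 µM bortezomib serve as controls.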

[5] = qHTS of pediatric cancer cell lines to identify multiple opportunities for drug repurposing: Primary screen for NB-EBc1 cells (AID 1347095);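 also: plate controls were DMSO neutral control for no effect and bortezomib for full effect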
Summary of the method: as §1

[6] = qHTS of pediatric cancer cell lines to identify multiple opportunities for drug repurposing: Primary screen for U-2 OS cells (AID 1347096);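 also: plate controls were DMSO wells for no effect and bortezomib positive control wells for full effect; nearly all actives have a fitted effect of over 50% in size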
Summary of the method: (§2)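 Cells (500-1,000/well) in growth media were settled 5 h at 37 degrees C, then given compounds for 48 h. Viability was read as CellTiter-Glo luminescence. Primary runs used MIPE at 11 points (0.78 nM-46 µM) and NPC at 8 points (0.59 nM-46 µM); follow-ups used 11 points.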

[7] = qHTS of pediatric cancer cell lines to identify multiple opportunities for drug repurposing: Primary screen for Saos-2 cells (AID 1347097); also: nearly all actives have a fitted effect of over 40% in size; also: potency is read from the fitted curve at half-maximal effect; as to activity change, negative = cytotoxic: % is scaled to controls: 0 for no effect and ±100 for the full control effect
Summary of the method: as §1

[8] = qHTS of pediatric cancer cell lines to identify multiple opportunities for drug repurposing: Primary screen for SK-N-SH cells (AID 1347098); also: nearly all actives have a fitted effect of over 65% in size; also: potency is read from the fitted curve at half-maximal effect;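 as to activity change, negative = cytotoxic: DMSO served as neutral control and bortezomib at 2.3 µM as positive control; % is scaled to controls: 0 for no effect and ±100 for the full control effect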
Summary of the method: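 Cells (500-1,000/well) rested 5 h, then received compounds for 48 h; metabolically active cells were measured by CellTiter-Glo luminescence. Final concentrations spanned up to 46 µM (MIPE, 11-point) or 0.59 nM-46 µM (NPC, 8-point) in primary screens, 11-point in follow-ups.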

[9] = qHTS of pediatric cancer cell lines to identify multiple opportunities for drug repurposing: Primary screen for NB1643 cells (AID 1347099); also: nearly all actives have a fitted effect of over 50% in size; also: potency is read from the fitted curve at half-maximal effect;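 as to activity change, negative = cytotoxic: plate controls were DMSO neutral control for no effect and bortezomib positive control for full effect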
Summary of the method: as §1

[10] = qHTS of pediatric cancer cell lines to identify multiple opportunities for drug repurposing: Primary screen for LAN-5 cells (AID 1347100); also: potency is read from the fitted curve at half-maximal effect;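 as to activity change, negative = cytotoxic: plate controls were DMSO neutral control for no effect and bortezomib positive control for full effect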
Summary of the method: as §2

O=C(O)Cc1cccc(-c2cc(CCCCCCc3ccc(O[C@H]4O[C@H](CO)[C@@H](O)[C@H](O)[C@@H]4O)c(-c4cccc(CC(=O)O)c4)c3)ccc2O[C@H]2O[C@H](CO)[C@@H](O)[C@H](O)[C@@H]2O)c1
inactive: activity change, negative = cytotoxic [1] 18.6% [at 0.597 µM] | activity change, negative = cytotoxic [2] 10.8% [at 0.597 µM] | activity change, negative = cytotoxic [3] -8.23% [at 0.597 µM] | activity change, negative = cytotoxic [4] 12.8% [at 0.745 µM] | activity change, negative = cytotoxic [5] 9.49% [at 0.597 µM] | activity change, negative = cytotoxic [6] 2.96% [at 0.597 µM] | activity change, negative = cytotoxic [7] 9.71% [at 0.597 µM] | activity change, negative = cytotoxic [8] -3.64% [at 0.741 µM] | activity change, negative = cytotoxic [9] 1.92% [at 0.597 µM] | activity change, negative = cytotoxic [10] 9.16% [at 0.597 µM]

COc1cccc2c1C(=O)c1c(O)c3c(c(O)c1C2=O)C[C@@](O)(C(=O)CO)C[C@@H]3O[C@H]1C[C@H](N)[C@H](O[C@@H]2CCCCO2)[C@H](C)O1
active: Potency [1] 1.33 µM | Potency [2] 1.06 µM | Potency [3] 0.211 µM | Potency [4] 0.246 µM | Potency [7] 2.66 µM | Potency [8] 0.097 µM | Potency [9] 0.596 µM | Potency [10] 0.266 µM

Clc1ccccc1-c1nc(-c2ccncc2)no1
inactive: Potency [1] | Potency [2] | Potency [3] | Potency [4] | Potency [6] | Potency [7] | Potency [9] | Potency [10]

O=C(O)c1ccccc1Nc1cccc(C(F)(F)F)c1
inactive: Potency [1] | Potency [2] | Potency [4] | Potency [6] | Potency [7] | Potency [8] | Potency [9] | Potency [10]

Cc1ccc2c(n1)Oc1ccc(C(C)C(=O)OCC(=O)N(C)C)cc1C2 (stereo not given)
inactive: Potency [1] | Potency [2] | Potency [3] | Potency [4] | Potency [5] | Potency [6] | Potency [8] | Potency [9] | Potency [10]

O=C(CCN1CCN(CCO)CC1)N1c2ccccc2Sc2ccc(C(F)(F)F)cc21
inactive: Potency [1] | Potency [2] | Potency [3] | Potency [4] | Potency [6] | Potency [7] | Potency [8] | Potency [9] | Potency [10]

O=C(O)Cc1ccc(-c2ccccc2)cc1
inactive: Potency [1] | Potency [2] | Potency [3] | Potency [4] | Potency [5] | Potency [6] | Potency [7] | Potency [8] | Potency [9] | Potency [10]

O=C1CN(/N=C/c2ccc([N+](=O)[O-])o2)C(=O)N1
inactive: Potency [1] | Potency [3] | Potency [4] | Potency [5] | Potency [6] | Potency [7] | Potency [8] | Potency [9] | Potency [10]

CC(=O)c1ccc(OCC(=O)N2CCCCC2)cc1
inactive: Potency [1] | Potency [2] | Potency [3] | Potency [4] | Potency [6] | Potency [7] | Potency [8] | Potency [9] | Potency [10]

CCCCCCOc1ccccc1C(N)=O
inactive: Potency [1] | Potency [2] | Potency [4] | Potency [6] | Potency [7] | Potency [8] | Potency [9] | Potency [10]

CO[C@@]1(NC(=O)Cc2cccs2)C(=O)N2C(C(=O)O)=C(COC(N)=O)CS[C@@H]21
inactive: Potency [1] | Potency [2] | Potency [3] | Potency [4] | Potency [5] | Potency [6] | Potency [7] | Potency [8] | Potency [9] | Potency [10]

CC(C(=O)O)c1ccc(C(=O)c2cccs2)cc1 (stereo not given)
inactive: Potency [1] | Potency [2] | Potency [3] | Potency [4] | Potency [6] | Potency [8] | Potency [9] | Potency [10]

CN(C)CCn1nnnc1SCC1=C(C(=O)O)N2C(=O)[C@@H](NC(=O)Cc3csc(N)n3)[C@H]2SC1
inactive: Potency [1] | Potency [2] | Potency [3] | Potency [4] | Potency [6] | Potency [7] | Potency [8] | Potency [9] | Potency [10]

O=C(OCc1ccccc1)c1ccccc1
inactive: Potency [1] | Potency [2] | Potency [3] | Potency [4] | Potency [6] | Potency [7] | Potency [8] | Potency [9] | Potency [10]

N=C1N=C(N)c2cc3ccccc3cc21
active: Potency [1] 24.3 µM | Potency [2] 19.3 µM | Potency [3] 6.86 µM | Potency [4] 15.9 µM | Potency [7] 24.3 µM | Potency [8] 25 µM | Potency [9] 19.3 µM | Potency [10] 24.3 µM

c1ccc2sc(SN3CCOCC3)nc2c1
inactive: Potency [1] | Potency [2] | Potency [3] | Potency [4] | Potency [6] | Potency [7] | Potency [8] | Potency [9] | Potency [10]

CCC1C(=O)OCC1Cc1cncn1C (stereo not given)
inactive: Potency [1] | Potency [3] | Potency [4] | Potency [5] | Potency [6] | Potency [7] | Potency [8] | Potency [9] | Potency [10]

CC(=O)SCC(CC(=O)c1ccc(C)cc1)C(=O)O (stereo not given)
inactive: Potency [1] | Potency [2] | Potency [3] | Potency [4] | Potency [6] | Potency [8] | Potency [9] | Potency [10]

Nc1c(CC(=O)O)cccc1C(=O)c1ccc(Br)cc1
inactive: Potency [1] | Potency [2] | Potency [3] | Potency [4] | Potency [5] | Potency [6] | Potency [7] | Potency [8] | Potency [9] | Potency [10]

S=c1[nH]c2ccccc2s1
inactive: Potency [1] | Potency [4] | Potency [6] | Potency [7] | Potency [8] | Potency [10]
active: Potency [2] 19.3 µM

Cc1[nH]cnc1CN1CCc2c(c3ccccc3n2C)C1=O
inactive: Potency [1] | Potency [2] | Potency [3] | Potency [4] | Potency [6] | Potency [7] | Potency [8] | Potency [9] | Potency [10]

Cc1ccc(C(=O)c2ccc(CC(=O)O)n2C)cc1
inactive: Potency [1] | Potency [2] | Potency [3] | Potency [4] | Potency [6] | Potency [7] | Potency [8] | Potency [9] | Potency [10]

CN1CC(=O)N/C1=N/C(=O)Nc1cccc(Cl)c1
inactive: Potency [1] | Potency [2] | Potency [3] | Potency [4] | Potency [6] | Potency [7] | Potency [8] | Potency [9] | Potency [10]

CC(C)(C)c1nnc(NS(=O)(=O)c2ccc(N)cc2)s1
inactive: Potency [1] | Potency [2] | Potency [3] | Potency [4] | Potency [6] | Potency [8] | Potency [9] | Potency [10]

CCCCCCCCCCCCCCCC(=O)OC(C)C
inactive: Potency [1] | Potency [3] | Potency [4] | Potency [5] | Potency [6] | Potency [7] | Potency [8] | Potency [9] | Potency [10]

NCCO
inactive: Potency [1] | Potency [2] | Potency [3] | Potency [4] | Potency [5] | Potency [6] | Potency [10]

CCOC(=O)c1ccccc1O
inactive: Potency [1] | Potency [3] | Potency [4] | Potency [6] | Potency [7] | Potency [8] | Potency [9] | Potency [10]
active: Potency [2] 0.001 µM

CN(C)[C@@H]1C(=O)C(C(=O)NCN2CCCC2)=C(O)[C@@]2(O)C(=O)C3=C(O)c4c(O)cccc4[C@@](C)(O)C3C[C@@H]12 (stereo not given in full)
inactive: Potency [1] | Potency [2] | Potency [3] | Potency [4] | Potency [5] | Potency [6] | Potency [7] | Potency [8] | Potency [9] | Potency [10]

CCCOC(=O)c1ccc(O)cc1
inactive: Potency [1] | Potency [3] | Potency [4] | Potency [5] | Potency [6] | Potency [8] | Potency [9] | Potency [10]

COc1ccnc2c1CCCCC2S(=O)c1nc2ccccc2[nH]1 (stereo not given)
inactive: Potency [1] | Potency [3] | Potency [4] | Potency [5] | Potency [6] | Potency [7] | Potency [8] | Potency [9] | Potency [10]

O=C(O)/C=C\C(=O)O
inactive: Potency [1] | Potency [3] | Potency [4] | Potency [6] | Potency [7] | Potency [8] | Potency [9] | Potency [10]

Nc1ccc(O)c(C(=O)O)c1
inactive: Potency [1] | Potency [3] | Potency [4] | Potency [5] | Potency [6] | Potency [7] | Potency [8] | Potency [9] | Potency [10]

Nc1cc(-c2ccncc2)c[nH]c1=O
inactive: Potency [1] | Potency [3] | Potency [4] | Potency [6] | Potency [7] | Potency [8] | Potency [9]

N=C(N)N
inactive: Potency [1] | Potency [3] | Potency [4] | Potency [6] | Potency [7] | Potency [8] | Potency [9] | Potency [10]

CC1(C)S[C@@H]2[C@H](NC(=O)[C@H](N)c3ccccc3)C(=O)N2[C@H]1C(=O)O
inactive: Potency [1] | Potency [3] | Potency [4] | Potency [6] | Potency [7] | Potency [8] | Potency [9] | Potency [10]

Cc1c(Nc2ncccc2C(=O)O)cccc1C(F)(F)F
active: Potency [3] 21.1 µM
inactive: Potency [1] | Potency [4] | Potency [6] | Potency [7] | Potency [8] | Potency [9] | Potency [10]
